Laboratory results reported in the supplement of paper PMC10849652.
Targets with a hit are over-represented here; the source holds about 7,900 in all. About 0.6% of all pairs of compound and target were hits.

Tests used:
Test in all cases: log2 fold change, soluble protein after heating vs DMSO (PISA); higher = thermal stabilisation; K562 cells, 10 uM, 30 min; active = over 0.2 and 3.5 SD of the protein, either way, in both replicates (recomputed)
bafetinib = compound: Cc1ccc(NC(=O)c2ccc(CN3CC[C@H](N(C)C)C3)c(C(F)(F)F)c2)cc1Nc1nccc(-c2cncnc2)n1 [bafetinib]
In short: (§1)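 Soluble protein was defined as the supernatant after 21,000xg for 90 min. It came from K562 cells at 2×10^6 cells/mL given 10 μM compound for 30 min, heated in aliquots for 3 min across 48°C-58°C, pooled, and extracted in PBS with 0.5% NP-40 at 4°C, and was quantified by TMTpro 16plex LC-MS/MS with equalised channel sums. Thermal stability against control samples, from duplicates, is reported as log2 fold change.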

[1] = compound: Cc1cccc(CC(=O)N2CCc3c2ccc(-c2cn(C)c4ncnc(N)c24)c3F)n1
In short: as §1

nilotinib = compound: Cc1cn(-c2cc(NC(=O)c3ccc(C)c(Nc4nccc(-c5cccnc5)n4)c3)cc(C(F)(F)F)c2)cn1 [nilotinib]
In short: as §1

[2] = compound: Cc1nc(Nc2n[nH]c3c2CN(C(=O)N[C@H](CN(C)C)c2ccccc2)C3(C)C)c2sccc2n1
In short: as §1

dasatinib = compound: Cc1nc(Nc2ncc(C(=O)Nc3c(C)cccc3Cl)s2)cc(N2CCN(CCO)CC2)n1 [dasatinib]
In short: as §1

[3] = compound: Cc1ncc(-c2ccnc(Nc3ccc(S(C)(=O)=O)cc3)n2)n1C(C)C
In short: as §1

[4] = compound: Cn1cc(-c2ccc3c(c2)CCN3C(=O)Cc2cccc(C(F)(F)F)c2)c2c(N)ncnc21
In short: as §1

[5] = compound: Cn1cc(-c2ccc3nnc(C(F)(F)c4ccc5ncccc5c4)n3n2)cn1
In short: as §1

tipifarnib = compound: Cn1cncc1[C@@](N)(c1ccc(Cl)cc1)c1ccc2c(c1)c(-c1cccc(Cl)c1)cc(=O)n2C [tipifarnib]
In short: as §1

mubritinib = compound: FC(F)(F)c1ccc(/C=C/c2nc(COc3ccc(CCCCn4ccnn4)cc3)co2)cc1 [mubritinib]
In short: as §1

[6] = compound: NC(=O)Nc1cc(-c2cccc(F)c2)sc1C(=O)N[C@H]1CCCNC1
In short: as §1

[7] = compound: NC(=O)c1cnc(N[C@@H]2CCCC[C@@H]2N)nc1Nc1cccc(-n2nccn2)c1
In short: as §1

[8] = compound: NC1(c2ccc(-c3nc4ccn5c(=O)[nH]nc5c4cc3-c3ccccc3)cc2)CCC1
In short: as §1

[9] = compound: NCC(=O)Nc1ccc(-n2nc(C(F)(F)F)cc2-c2ccc3c(ccc4ccccc43)c2)cc1
In short: as §1

entinostat = compound: Nc1ccccc1NC(=O)c1ccc(CNC(=O)OCc2cccnc2)cc1 [entinostat]
In short: as §1

vorinostat = compound: O=C(CCCCCCC(=O)Nc1ccccc1)NO [vorinostat]
In short: as §1

citarinostat = compound: O=C(CCCCCCNC(=O)c1cnc(N(c2ccccc2)c2ccccc2Cl)nc1)NO [citarinostat]
In short: as §1

silmitasertib = compound: O=C(O)c1ccc2c(c1)nc(Nc1cccc(Cl)c1)c1ccncc12 [silmitasertib]
In short: as §1

[10] = compound: O=C1NC(=O)C(c2cnc3ccccn23)=C1c1cn2c3c(cc(F)cc13)CN(C(=O)N1CCCCC1)CC2
In short: as §1

[11] = compound: c1cc(OCCN2CCCCC2)cc(-c2n[nH]c3ccc(-c4nnc[nH]4)cc23)c1
In short: as §1

Measured: log2 fold change

PIKFYVE (UniProt Q9Y2I7)
Chain of UniProt Q9Y2I7 (Q9Y2I7 whole entry, looked up): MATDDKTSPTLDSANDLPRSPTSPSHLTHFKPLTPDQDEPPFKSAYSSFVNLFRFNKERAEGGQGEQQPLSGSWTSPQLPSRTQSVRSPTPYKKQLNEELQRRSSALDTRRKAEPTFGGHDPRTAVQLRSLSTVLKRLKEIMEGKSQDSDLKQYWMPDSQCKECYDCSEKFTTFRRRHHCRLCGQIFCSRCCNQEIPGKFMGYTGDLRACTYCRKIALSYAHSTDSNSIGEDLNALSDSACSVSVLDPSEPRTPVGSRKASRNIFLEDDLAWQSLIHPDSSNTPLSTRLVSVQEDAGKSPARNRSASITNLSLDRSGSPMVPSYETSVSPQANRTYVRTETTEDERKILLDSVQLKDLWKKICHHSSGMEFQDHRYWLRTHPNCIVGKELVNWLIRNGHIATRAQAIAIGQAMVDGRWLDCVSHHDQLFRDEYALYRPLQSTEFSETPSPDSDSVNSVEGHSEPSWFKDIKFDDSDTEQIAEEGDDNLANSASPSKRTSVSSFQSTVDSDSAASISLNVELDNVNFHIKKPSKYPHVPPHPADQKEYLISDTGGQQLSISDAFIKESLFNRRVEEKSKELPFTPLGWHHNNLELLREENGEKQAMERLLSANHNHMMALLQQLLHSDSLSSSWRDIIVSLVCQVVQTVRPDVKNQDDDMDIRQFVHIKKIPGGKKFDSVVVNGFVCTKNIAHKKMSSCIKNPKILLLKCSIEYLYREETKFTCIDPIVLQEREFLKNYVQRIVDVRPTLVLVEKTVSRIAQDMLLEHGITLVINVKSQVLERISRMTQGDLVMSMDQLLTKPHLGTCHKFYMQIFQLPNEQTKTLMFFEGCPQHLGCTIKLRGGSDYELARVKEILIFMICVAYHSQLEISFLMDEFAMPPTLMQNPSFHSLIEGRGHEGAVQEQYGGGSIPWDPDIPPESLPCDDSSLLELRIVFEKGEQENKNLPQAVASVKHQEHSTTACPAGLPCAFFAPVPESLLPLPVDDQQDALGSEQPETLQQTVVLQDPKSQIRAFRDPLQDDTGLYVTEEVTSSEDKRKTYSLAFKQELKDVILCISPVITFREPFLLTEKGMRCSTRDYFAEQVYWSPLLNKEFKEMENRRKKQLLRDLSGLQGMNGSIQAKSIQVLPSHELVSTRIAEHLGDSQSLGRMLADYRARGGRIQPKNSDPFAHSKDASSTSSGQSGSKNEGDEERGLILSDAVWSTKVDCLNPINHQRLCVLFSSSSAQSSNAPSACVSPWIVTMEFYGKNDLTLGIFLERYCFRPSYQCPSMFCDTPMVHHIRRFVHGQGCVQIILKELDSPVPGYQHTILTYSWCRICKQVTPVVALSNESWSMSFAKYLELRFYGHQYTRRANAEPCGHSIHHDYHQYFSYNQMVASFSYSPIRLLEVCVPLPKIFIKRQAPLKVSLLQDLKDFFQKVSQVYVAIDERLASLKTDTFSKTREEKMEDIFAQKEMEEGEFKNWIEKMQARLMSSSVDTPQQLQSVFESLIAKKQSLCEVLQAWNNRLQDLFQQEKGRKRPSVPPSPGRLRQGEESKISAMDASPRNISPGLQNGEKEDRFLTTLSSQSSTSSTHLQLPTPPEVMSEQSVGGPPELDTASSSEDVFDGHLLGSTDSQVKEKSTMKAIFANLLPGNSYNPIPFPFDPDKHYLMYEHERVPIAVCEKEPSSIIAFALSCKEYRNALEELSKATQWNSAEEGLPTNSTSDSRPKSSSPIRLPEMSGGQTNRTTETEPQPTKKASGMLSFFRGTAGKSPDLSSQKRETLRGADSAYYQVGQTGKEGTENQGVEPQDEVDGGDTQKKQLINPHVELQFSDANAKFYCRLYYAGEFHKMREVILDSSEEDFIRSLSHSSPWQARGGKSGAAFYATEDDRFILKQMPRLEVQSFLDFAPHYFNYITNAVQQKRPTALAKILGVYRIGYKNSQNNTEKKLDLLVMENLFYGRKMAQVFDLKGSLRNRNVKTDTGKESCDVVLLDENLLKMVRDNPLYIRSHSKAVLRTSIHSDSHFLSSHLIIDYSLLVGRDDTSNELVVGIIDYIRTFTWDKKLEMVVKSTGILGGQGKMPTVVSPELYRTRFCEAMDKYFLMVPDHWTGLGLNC
inactive: bafetinib -0.031 | [1] 0.153 | nilotinib -0.015 | [2] 0.045 | dasatinib -0.061 | [3] -0.092 | [4] 0.005 | [5] 0.031 | tipifarnib 0.108 | mubritinib 0.017 | [6] 0.029 | [7] -0.055 | [8] -0.256 | [9] -0.072 | entinostat 0.09 | vorinostat 0.021 | citarinostat -0.047 | silmitasertib 0.006 | [10] -0.069 | [11] -0.08

PDS5B (UniProt Q9NTI5)
inactive: bafetinib 0.041 | [1] -0.139 | nilotinib -0.314 | [2] 0.04 | dasatinib -0.244 | [3] -0.031 | [4] 0.038 | [5] 0.147 | tipifarnib 0.054 | mubritinib 0.127 | [6] -0.07 | [7] -0.12 | [8] -0.043 | [9] -0.167 | entinostat -0.036 | vorinostat -0.043 | citarinostat 0.046 | silmitasertib 0.027 | [10] -0.08 | [11] 0.03

PCF11 (UniProt O94913)
inactive: bafetinib -0.099 | [1] 0.078 | [4] -0.095 | [5] 0.007 | tipifarnib 0.168 | mubritinib 0.179 | [7] -0.047 | [8] -0.333 | [9] -0.179 | vorinostat -0.04 | citarinostat 0.001 | silmitasertib -0.113 | [11] 0.112

PHLDB1 isoform 2 (UniProt Q86UU1)
inactive: bafetinib -0.112 | [1] 0.117 | nilotinib 0.136 | [2] -0.265 | dasatinib -0.073 | [3] -0.128 | [4] 0.061 | [5] 0.016 | tipifarnib 0.057 | mubritinib 0.14 | [7] 0.112 | [8] -0.057 | [9] -0.186 | vorinostat 0.229 | citarinostat -0.014 | silmitasertib 0.045 | [10] -0.178 | [11] -0.117

PRKCG (UniProt P05129)
inactive: bafetinib -0.012 | [1] 0.067 | nilotinib 0.019 | [2] -0.385 | dasatinib 0.022 | [3] 0.018 | [4] 0.015 | [5] -0.132 | tipifarnib -0.095 | mubritinib 0.047 | [6] -0.064 | [7] -0.043 | [8] -0.086 | [9] 0.068 | entinostat 0.117 | vorinostat 0.109 | citarinostat 0.193 | silmitasertib 0.062 | [10] -0.229 | [11] 0.082

PRG4 (UniProt Q92954)
inactive: bafetinib -0.095 | [1] 0.104 | nilotinib -0.05 | [2] 0.065 | dasatinib 0 | [3] 0.258 | [4] 0.203 | [5] 0.068 | mubritinib -0.016 | [6] -0.168 | [7] -0.113 | [8] -0.16 | [9] -0.068 | entinostat -0.156 | vorinostat 0.201 | citarinostat -0.015 | silmitasertib 0 | [10] -0.109 | [11] -0.097

PNN (UniProt Q9H307)
inactive: bafetinib -0.08 | [1] -0.008 | nilotinib -0.028 | dasatinib 0.062 | [3] -0.039 | [4] 0.028 | [5] 0.231 | tipifarnib 0.255 | mubritinib -0.098 | [6] -0.018 | [7] -0.24 | [8] 0.053 | entinostat 0.021 | vorinostat 0.045 | citarinostat -0.077 | silmitasertib -0.124 | [10] 0.106
active: [2] -0.344 | [11] -0.446

POLR2K (UniProt P53803)
active: [11] -0.474
inactive: bafetinib -0.052 | [1] -0.057 | nilotinib -0.021 | [2] 0.029 | dasatinib 0.081 | [3] 0.089 | [4] 0.006 | [5] 0.019 | tipifarnib -0.036 | mubritinib -0.008 | [6] -0.04 | [7] -0.107 | [8] 0.017 | [9] 0.053 | entinostat -0.01 | vorinostat -0.156 | citarinostat 0.13 | silmitasertib 0.097 | [10] 0.002

PIGH (UniProt Q14442)
Chain of UniProt Q14442 (Q14442 whole entry, looked up): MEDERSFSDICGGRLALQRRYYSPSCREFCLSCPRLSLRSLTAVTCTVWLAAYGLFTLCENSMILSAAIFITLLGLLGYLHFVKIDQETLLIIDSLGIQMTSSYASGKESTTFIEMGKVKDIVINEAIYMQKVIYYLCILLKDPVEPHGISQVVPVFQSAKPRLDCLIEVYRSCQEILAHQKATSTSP
inactive: bafetinib -0.037 | [1] -0.01 | dasatinib -0.053 | [4] 0.099 | [5] 0.009 | tipifarnib 0.056 | mubritinib 0.04 | [7] -0.021 | [8] -0.087 | [9] -0.021 | vorinostat 0.18 | citarinostat 0.031 | silmitasertib 0.093 | [10] -0.128 | [11] -0.05

PPP2R5B (UniProt Q15173)
inactive: bafetinib 0.006 | [1] -0.057 | nilotinib -0.187 | [2] 0.095 | dasatinib -0.047 | [3] -0.042 | tipifarnib -0.067 | mubritinib -0.023 | [7] 0.017 | [8] -0.167 | [9] -0.006 | vorinostat 0.112 | citarinostat 0.122 | silmitasertib 0 | [11] 0.127

PKN1 isoform 2 (UniProt Q16512)
inactive: bafetinib -0.006 | [1] 0.038 | nilotinib -0.044 | dasatinib -0.154 | [3] -0.019 | [4] -0.02 | [5] -0.008 | tipifarnib -0.046 | mubritinib 0.098 | [7] -0.141 | [8] -0.118 | [9] -0.128 | entinostat 0.039 | vorinostat 0.042 | citarinostat 0.024 | silmitasertib 0.024 | [10] -0.131 | [11] -0.157
active: [2] -0.705 | [6] -0.508

PCBP2 (UniProt F8VRH0)
inactive: bafetinib 0.293 | [1] -0.039 | nilotinib -0.347 | [2] -0.215 | dasatinib -0.146 | [3] -0.009 | [4] 0.112 | tipifarnib 0.067 | mubritinib 0.129 | [6] 0.187 | [7] -0.017 | [8] -0.175 | [9] 0.013 | entinostat 0.051 | vorinostat 0.247 | citarinostat 0.006 | silmitasertib -0.105 | [10] 0.144 | [11] -0.01

PTK2B (UniProt Q14289)
inactive: bafetinib -0.024 | [1] -0.063 | nilotinib 0.14 | [2] 0.104 | dasatinib -0.043 | [3] 0.276 | [4] -0.113 | [5] -0.014 | tipifarnib -0.521 | mubritinib -0.003 | [6] 0.076 | [7] 0.091 | [8] -0.13 | [9] -0.092 | entinostat 0.128 | vorinostat 0.011 | silmitasertib 0.054 | [10] 0.072

PI4K2B (UniProt Q8TCG2)
Chain of UniProt Q8TCG2 (Q8TCG2 whole entry, looked up): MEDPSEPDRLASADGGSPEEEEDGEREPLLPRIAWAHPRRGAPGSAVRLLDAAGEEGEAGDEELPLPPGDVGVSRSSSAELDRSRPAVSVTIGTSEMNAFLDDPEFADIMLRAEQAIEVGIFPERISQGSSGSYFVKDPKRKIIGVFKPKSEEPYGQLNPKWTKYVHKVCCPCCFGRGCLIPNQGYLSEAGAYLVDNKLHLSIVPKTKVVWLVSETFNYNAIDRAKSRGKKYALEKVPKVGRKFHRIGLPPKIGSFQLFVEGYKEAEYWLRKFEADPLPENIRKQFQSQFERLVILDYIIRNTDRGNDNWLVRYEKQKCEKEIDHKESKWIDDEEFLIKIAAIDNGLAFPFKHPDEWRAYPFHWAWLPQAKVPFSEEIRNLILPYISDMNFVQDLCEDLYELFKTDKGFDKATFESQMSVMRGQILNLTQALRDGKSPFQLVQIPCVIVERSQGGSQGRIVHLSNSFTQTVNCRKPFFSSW
active: [7] 0.704
inactive: bafetinib -0.084 | [1] 0 | nilotinib 0.124 | [2] -0.052 | dasatinib -0.101 | [3] -0.167 | [4] 0.11 | [5] 0.146 | mubritinib 0.053 | [6] 0.092 | [8] -0.08 | [9] -0.069 | entinostat 0.066 | vorinostat -0.021 | citarinostat 0.075 | silmitasertib 0.051 | [11] 0.111

PHKA1 (UniProt P46020)
Chain of UniProt P46020 (P46020 whole entry, looked up): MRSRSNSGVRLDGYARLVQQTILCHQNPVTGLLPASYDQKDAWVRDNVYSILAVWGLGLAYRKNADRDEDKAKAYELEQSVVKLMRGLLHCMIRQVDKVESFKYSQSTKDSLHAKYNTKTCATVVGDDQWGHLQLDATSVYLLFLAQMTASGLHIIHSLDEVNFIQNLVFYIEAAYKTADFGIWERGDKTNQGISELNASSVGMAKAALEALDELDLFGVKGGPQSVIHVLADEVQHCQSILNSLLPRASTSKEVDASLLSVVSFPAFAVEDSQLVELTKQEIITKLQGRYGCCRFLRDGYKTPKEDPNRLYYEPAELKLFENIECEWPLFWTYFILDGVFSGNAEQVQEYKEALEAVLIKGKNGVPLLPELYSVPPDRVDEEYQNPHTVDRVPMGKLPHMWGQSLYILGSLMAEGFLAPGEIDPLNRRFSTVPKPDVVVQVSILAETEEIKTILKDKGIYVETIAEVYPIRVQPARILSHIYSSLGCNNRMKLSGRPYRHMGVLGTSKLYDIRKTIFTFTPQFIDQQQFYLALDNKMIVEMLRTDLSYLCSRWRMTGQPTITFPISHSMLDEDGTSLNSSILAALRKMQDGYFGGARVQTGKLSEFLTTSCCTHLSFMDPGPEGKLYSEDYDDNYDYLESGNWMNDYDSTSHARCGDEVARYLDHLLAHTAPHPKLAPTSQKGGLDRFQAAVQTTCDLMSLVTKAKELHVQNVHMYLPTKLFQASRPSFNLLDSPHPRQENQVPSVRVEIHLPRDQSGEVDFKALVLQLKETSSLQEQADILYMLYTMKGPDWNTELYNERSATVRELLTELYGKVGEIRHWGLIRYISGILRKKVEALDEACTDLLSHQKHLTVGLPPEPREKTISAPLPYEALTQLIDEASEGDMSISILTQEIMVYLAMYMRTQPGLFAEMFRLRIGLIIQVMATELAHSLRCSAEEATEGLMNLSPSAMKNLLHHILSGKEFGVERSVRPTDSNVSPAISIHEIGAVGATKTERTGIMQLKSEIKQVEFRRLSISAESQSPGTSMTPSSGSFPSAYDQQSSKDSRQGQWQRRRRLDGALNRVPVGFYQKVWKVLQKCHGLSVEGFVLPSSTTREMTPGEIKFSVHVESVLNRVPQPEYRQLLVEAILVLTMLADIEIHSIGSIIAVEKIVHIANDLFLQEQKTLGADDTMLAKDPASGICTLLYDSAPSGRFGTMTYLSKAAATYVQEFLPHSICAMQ
inactive: bafetinib 0.023 | [1] -0.004 | nilotinib -0.233 | [2] -0.021 | dasatinib -0.303 | [3] 0.023 | [4] 0.027 | [5] -0.092 | tipifarnib 0.083 | mubritinib -0.04 | [6] 0.03 | [7] 0.046 | [8] -0.202 | entinostat -0.005 | vorinostat 0.013 | citarinostat 0.128 | silmitasertib 0.004 | [10] 0.027 | [11] -0.068

PCID2 (UniProt Q5JVF3)
inactive: bafetinib 0.07 | [1] 0.078 | nilotinib -0.013 | [2] -0.061 | dasatinib -0.254 | [3] -0.02 | [4] 0.038 | [5] -0.036 | tipifarnib -0.071 | mubritinib 0.109 | [6] -0.019 | [8] -0.103 | [9] 0.06 | entinostat 0.12 | vorinostat 0.199 | citarinostat -0.004 | silmitasertib 0.038 | [10] -0.15 | [11] 0.062

PRKD2 isoform 3 (UniProt Q9BZL6)
Chain of UniProt Q9BZL6 (Q9BZL6 whole entry, looked up): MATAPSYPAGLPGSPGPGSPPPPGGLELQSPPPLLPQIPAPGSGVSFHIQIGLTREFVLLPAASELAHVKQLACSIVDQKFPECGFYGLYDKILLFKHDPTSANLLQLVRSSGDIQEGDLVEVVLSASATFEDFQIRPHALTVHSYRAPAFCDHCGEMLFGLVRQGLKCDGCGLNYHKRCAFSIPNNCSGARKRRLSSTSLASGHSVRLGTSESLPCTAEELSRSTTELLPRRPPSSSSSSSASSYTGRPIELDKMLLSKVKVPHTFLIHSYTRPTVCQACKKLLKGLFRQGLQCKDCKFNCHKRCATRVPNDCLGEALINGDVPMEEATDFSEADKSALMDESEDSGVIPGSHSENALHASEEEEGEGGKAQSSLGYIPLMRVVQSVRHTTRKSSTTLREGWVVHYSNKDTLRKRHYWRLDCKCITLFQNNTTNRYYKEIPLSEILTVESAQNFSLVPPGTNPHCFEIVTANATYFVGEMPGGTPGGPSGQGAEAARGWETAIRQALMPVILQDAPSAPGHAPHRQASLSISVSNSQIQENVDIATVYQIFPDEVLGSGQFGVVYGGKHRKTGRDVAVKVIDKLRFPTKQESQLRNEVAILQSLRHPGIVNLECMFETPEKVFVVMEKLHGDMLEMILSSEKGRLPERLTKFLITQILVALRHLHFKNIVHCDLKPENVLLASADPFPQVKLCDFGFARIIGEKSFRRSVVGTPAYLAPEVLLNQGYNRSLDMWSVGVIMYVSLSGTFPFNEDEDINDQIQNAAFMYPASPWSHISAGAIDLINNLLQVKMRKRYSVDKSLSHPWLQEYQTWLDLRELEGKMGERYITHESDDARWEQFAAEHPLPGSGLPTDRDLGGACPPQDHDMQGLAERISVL
active: [2] -0.698 | [6] -0.515
inactive: bafetinib -0.16 | [1] 0.045 | nilotinib -0.204 | dasatinib -0.139 | [3] -0.145 | [4] 0.057 | [5] 0.045 | tipifarnib -0.123 | mubritinib 0.099 | [7] -0.217 | [8] -0.074 | [9] 0 | entinostat 0.331 | vorinostat 0.186 | silmitasertib 0.047 | [10] -0.014
